High-throughput results deposited in PubChem by National Center for Advancing Translational Sciences (NCATS).
Only some compounds are listed: those with a hit (about 15% of all), similar ones and a draw of the others.
ALOX12 inh: inhibitors of human 12S-lipoxygenase ALOX12; purified 12hLO, xylenol orange hydroperoxide absorbance; Potency, µM (titrated, usually from 108 µM), inactives show top-dose activity change, negative = inhibition, most hits filed as inhibitors; 580,000 compounds, 1.1% hits; P18054
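Purified human 12hLO at 150 nM in 25 mM Hepes, 0.01% Triton X-100, pH 7.0, preincubated 15 min at room temperature with compound. Reaction started with 40 uM arachidonic acid, 30 min at room temperature. Hydroperoxide measured by Fe-xylenol orange, 573/405 nm absorbance ratio.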
Gal4-VP16 FLuc: counter-screen for ROR gamma inhibitors: Gal4-VP16 reporter; Drosophila S2 Gal4-VP16 UAS-luciferase, luminescence, 20 h; Potency, µM (series often up to 53.6 µM), for the others: top-dose activity, negative = inhibition, actives largely listed as inhibitors; 310,000 compounds, 3.5% hits; AID 2546;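 also: Gal4-VP16 expression switched on by copper sulfate through the metallothionein promoter; nearly all actives have a fitted effect of over 50% in size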
TDP1 cell noCPT: qHTS for Inhibitors of human tyrosyl-DNA phosphodiesterase 1 (TDP1): qHTS in cells in absence of CPT; DT40 Tdp1-/- hTDP1 cells, no CPT, ATP luminescence, 48 h; Potency, µM (titrated, usually from 46.2 µM), for the others: at the highest dose activity change, negative = growth inhibition, actives largely listed as inhibitors; 420,000 compounds, 15% hits; also: nearly all actives have a fitted effect of over 55% in size
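Growth kinetics read by CellTiter-Glo luminescence after ≥48 hr at 37 °C. Cells: DT40 Tdp1-/- stably carrying human TDP1, 400 per well, compound exposure in the absence of CPT (DMSO vehicle).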
TDP1 cell CPT: DT40-hTDP1 cell growth loss with CPT | Potency, µM (highest dose often 46.2 µM), for inactives: at the top dose activity change, negative = growth inhibition, most hits filed as inhibitors | 420,000 compounds, 12% hits | AID 686979 | chicken DT40 Tdp1-/-;hTDP1 cells + 20 nM CPT, ATP luminescence, 48 h; also: nearly all actives have a fitted effect of over 55% in size
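Cell growth measured by CellTiter-Glo luminescence after a minimum 48 h, 37 C compound exposure with 20 nM CPT in Tdp1-knockout DT40 cells stably expressing hTDP1, seeded 400/well; qHTS titration format.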
ELG1 DNA repair: ELG1-dependent DNA repair inhibition | HEK293T ELG1-luciferase reporter, luminescence, 16 h; DNA damage induced by 5-fluorouridine | 330,000 compounds, 2.3% hits | Potency, µM (top dose mostly 46.1 µM), without a hit: at the highest dose activity change, negative = inhibition, hits mostly inhibitors; also: nearly all actives have a fitted effect of over 55% in size
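Luminescence from the luciferase reporter, measured 30 min after ONE-Glo reagent at room temperature, was the read-out. Beforehand, 2,000 cells per well were exposed for 16 hr at 37 °C to 5-fluorouridine together with compound or vehicle.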
RORg inh: inhibitors of mouse ROR gamma transcriptional activity; Drosophila S2 Gal4-RORgamma UAS-luciferase reporter, 20 h; Potency, µM (series often up to 53.6 µM), for the others: top-dose activity change, negative = inhibition, actives largely listed as inhibitors; P51450; 310,000 compounds, 5.4% hits; AID 2551; also: nearly all actives have a fitted effect of over 60% in size
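Luminescence from a UAS-regulated Photinus luciferase reporter in stably transfected Drosophila Schneider cells is measured; decreased signal marks ROR gamma inhibition. Fusion expression is induced by 700 uM copper sulfate for 20 hr.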
ELG1 FLuc counter: luciferase inhibition in cell-free luciferin readout for ELG1 hits | 350 compounds, 3% hits | AID 624247 | shares compounds with ELG1 DNA repair | cell-free firefly luciferase luminescence counter-screen, ViewLux | Potency, µM (highest dose often 46.1 µM), inactives show at the top dose activity change, negative = inhibition, actives largely listed as inhibitors
ELG1-Luc inh: human ELG1 repair inhibition, luciferase-tagged ELG1 confirmation; shares compounds with ELG1 DNA repair; HEK293T ELG1-luciferase levels, luminescence; cells co-treated with 5-fluorouridine; Potency, µM (doses to about 46.1 µM), without a hit: top-dose activity change, negative = inhibition, actives largely listed as inhibitors; 670 compounds, 68% hits; AID 624248; also: nearly all actives have a fitted effect of over 55% in size
ELG1-Luc MMS: confirmation of human ELG1 repair inhibitors, MMS stimulated | AID 624249 | shares compounds with ELG1 DNA repair | Potency, µM (highest dose often 46.1 µM), without a hit: top-dose activity change, negative = inhibition, actives largely listed as inhibitors | 670 compounds, 53% hits | HEK293T luciferase-tagged ELG1 level, MMS stimulated; also: nearly all actives have a fitted effect of over 60% in size
ELG1 5-FU: confirmation of ELG1 repair inhibitors: viability with 5FU | shares compounds with ELG1 DNA repair | Potency, µM (highest dose often 46.1 µM), for inactives: at the highest dose activity change, negative = viability loss, hits mostly cytotoxic | cell viability with 5-FU, ELG1-dependent repair | 670 tested, under 10 active;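 also: ELG1-luc HEK293T cells cotreated with 5-fluorouridine at 10 µM final; viability measured 16 h after compound addition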
ELG1 MMS cell: confirmation of ELG1 repair inhibitors: viability with MMS; shares compounds with ELG1 DNA repair; Cell viability with MMS, ELG1-dependent DNA repair; Potency, µM (highest dose often 46.1 µM), for the others: at the top dose activity change, negative = viability loss, most hits filed as cytotoxic; 670 compounds, 33% hits;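 also: ELG1-luc HEK293T cells co-treated with 10 µM MMS; viability read 16 h after compound addition; nearly all actives have a fitted effect of over 60% in size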
Cell viab unstim: counter-screen for ELG1 repair inhibitors: unstimulated cell viability; shares compounds with ELG1 DNA repair; cell viability counter-screen, unstimulated, luminescence; Potency, µM (top dose mostly 45.9 µM), for inactives: at the highest dose activity change, negative = loss of viability, actives largely listed as cytotoxic; 900 compounds, 8% hits;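 also: compound exposure lasted 16 hours before reading; nearly all actives have a fitted effect of over 55% in size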
FLuc enzyme: firefly luciferase inhibition counter-screen; shares compounds with ELG1 DNA repair; purified firefly luciferase, luminescence counter-screen; 350 compounds, 10% hits; Potency, µM (top dose mostly 57.5 µM), inactives show top-dose activity, negative = inhibition, usual class: inhibitors
Numbers without * were called inactive; u = inconclusive; x = not tested or not shown; [ ] = remark or other dose. Calls follow the shape of the dose curve; as a rule, active = well fitted curve in the direction sought with a large enough effect; inconclusive = small, poorly fitted or top-dose-only effect, or another doubt; inactive = no such curve, though single readings can be large; an effect the other way counts as inactive or inconclusive. % is scaled to controls: 0 for no effect and ±100 for the full control effect; potency is read from the fitted curve at half-maximal effect.

SMILES	ALOX12 inh	Gal4-VP16 FLuc	TDP1 cell noCPT	TDP1 cell CPT	ELG1 DNA repair	RORg inh	ELG1-Luc inh	ELG1-Luc MMS	ELG1 5-FU	ELG1 MMS cell	Cell viab unstim	others
CC(C)c1nc2sc3c(=O)n(N)cnc3c2c2c1COC(C)(C)C2	-23.0%	-0.2%	u	-0.2%	7.4%	0.2%	u	-4.8%	u	3.3%	2.4%	ELG1 FLuc counter=-2.2%;FLuc enzyme=-2.7%
COc1ccc(C(=O)NCC2c3cc(OC)c(OC)cc3CCN2C(=O)Nc2cccc(C)c2)cc1 (stereo not drawn)	30.2%	x	x	x	x	x	x	x	x	x	x
O=C(CCC1CC1)N1CCC(c2cc(Cc3ccccc3)[nH]n2)CC1	53.2%	x	x	x	x	x	x	x	x	x	x
Cc1sc2ncnc(N3CCC(C(=O)N(C)CC(=O)Nc4ccc(Cl)c(C(F)(F)F)c4)CC3)c2c1C	0.2%	x	14.6µM*	u	3.66µM*	x	7.06µM*	7.06µM*	u	u	u	ELG1 FLuc counter=u;FLuc enzyme=-15.4%
O=Cc1cn(CC(=O)Nc2ccc(F)cc2)c2ccccc12	u	-21.8%	9.2µM*	u	3.66µM*	u	-3.8%	3.15µM*	-3.4%	14.1µM*	-2.6%
NC(=O)c1ccc(N2CCN(S(=O)(=O)c3ccccc3)CC2)c([N+](=O)[O-])c1	-10.2%	u	7.31µM*	u	1.64µM*	12.9%	u	0.705µM*	2.0%	0.791µM*	-16.9%
COc1ccc(-n2c(C)c(C(C)=O)c3cc(O)ccc32)cc1	21.1%	-10.3%[0.365 µM]	x	x	0.82µM*	u	0.889µM*	u	0.9%	u	7.6%	ELG1 FLuc counter=u;FLuc enzyme=0.1%
Cc1sc2ncnc(N3CCC(C(=O)Nc4ccc(S(N)(=O)=O)cc4)CC3)c2c1C	-8.0%	x	14.6µM*	u	4.11µM*	x	7.05µM*	19.9µM*	u	7.7%	u
Cc1cc(N)c2ccccc2n1	3.1%	1.4%	-10.8%	18.2%	1.1%	-15.4%	x	x	x	x	x
CCOP(=O)(OCC)c1nc(-c2cccc3ccccc23)oc1NC	-19.3%	x	x	x	x	x	x	x	x	x	x
c1ccc2c(c1)nc(N1CCCCCC1)c1ccccc12	u	-6.1%	u	u	3.3%	20.1%	x	x	x	x	x
COc1ccc(C(=O)Oc2ccc(Cl)cc2C)cc1OC	-19.9%	x	x	x	x	x	x	x	x	x	x
Cc1cc(C(=O)NNc2ccc(F)cc2F)no1	1.3%	0.3%	-17.7%	-1.4%	4.11µM*	11.2%	20.0%	28.0%	-9.4%	-5.3%	-11.1%
CCOC(=O)c1c(NC(=O)Cn2cc([N+](=O)[O-])cn2)sc2c1CCC2	12.4%	-3.6%	-5.9%	2.2%	1.84µM*	-1.5%	-9.1%	17.7µM*	4.8%	7.91µM*	u
Cc1cccc(/C=C/c2onc(C)c2S(=O)(=O)N2CCC(C(=O)N3CCC(C)CC3)CC2)c1	u	-11.5%	18.4µM*	18.4µM*	1.83µM*	11.9%	1.25µM*	13.2%	u	-6.0%	u
COc1ccc2c(c1OC)C(=O)N1c3ccccc3C(=O)N(c3ccc(F)cc3)C21 (stereo not drawn)	429.5%	1.4%	11.6µM*	u	u	-12.3%	5µM*	7.92µM*	-2.0%	u	u	ELG1 FLuc counter=u;FLuc enzyme=-3.1%
O=C(COc1ccccc1Cl)Nc1ccc(-c2nc3ccccc3s2)cc1	-6.5%	x	6.51µM*	5.8µM*	x	x	x	x	x	x	u
COc1ccc(-c2nc3ccc([N+](=O)[O-])cc3[nH]2)cc1	-26.6%	u	u	u	u	-32.9%	x	x	x	x	x
CCOC(=O)C(N)CSC1CC(=O)N(c2ccc(OCC)cc2)C1=O (stereo not drawn)	0.0%	-0.8%	-4.7%	-12.1%	-0.8%	12.1%	x	x	x	x	x
O=C1CC(N2CCN(c3ccccn3)CC2)C(=O)N1CC(c1ccccc1)c1ccccc1 (stereo not drawn)	-13.6%	-4.3%	u	23.1µM*	4.11µM*	1.2%	28.1µM*	u	-7.6%	u	u
C[n+]1cccc(C2C(C#N)=C(N)Oc3c2ccc2ccccc32)c1 (stereo not drawn)	-19.4%	0.3%	u	u	-7.1%	-12.6%	x	x	x	x	x
COc1ccc2[nH]cc(C(C(=O)O)N3CCN(Cc4cccc(Cl)c4)CC3)c2c1 (stereo not drawn)	-5.7%	x	x	x	x	x	x	x	x	x	x
COCCN1C[C@H]2CN(C(=O)C3CCC3)C[C@@]2(C(=O)O)C1	27.7%	x	x	x	x	x	x	x	x	x	x
